The values below come from PubChem BioAssay (NCATS).

Experiment [1] is described as follows: AP1 Signaling Pathway (AID 357). Also: % is scaled to controls: 0 for no effect and ±100 for the full control effect. Summed up:
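AP-1-bla ME-180 cells with beta-lactamase reporter under AP-1 response element, stimulated with EC50 EGF; compounds titrated, 5 hours at 37 degrees Celsius. CCF4 read at 460/530 nm ratio; positive and negative modulators judged by AC50.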

The target in experiment [2] is Cytochrome P450 1A2 (Homo sapiens) (UniProt P05177). Briefly: p450-cyp1a2 (AID 410; calls by dose curve;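 also: -100% = full effect of reference inhibitor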). The method, boiled down:
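Read-out is luminescence from luciferin produced by CYP1A2 demethylation of Luciferin-ME (100uM, at Km). Detection reagent stopped the 60 min NADPH-dependent reaction; signals were normalized to 57 uM furafylline.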

Experiment [3] can be described thus: NFAT Signaling Pathway (AID 444).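 Also: carbachol stimulus at about its EC50 of 1 µM final; % is scaled to controls: 0 for no effect and ±100 for the full control effect.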 As to conditions: Jurkat NFAT-bla M1, carbachol, beta-lactamase ratio, 5 h; at 17.2 µM (top of the series). The method, boiled down: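 Jurkat cells with NFAT-driven β-lactamase reporter and co-expressed M1 receptor, stimulated with carbachol (final 1 uM, ~EC50), compound titration, 5 h at 37 °C. CCF4 loaded 1 h at RT; 460/530 nm ratio gave %activity and AC50.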

Experiment [4] in a line: Stat Signaling Pathway (AID 446).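 Also: ME-180 cervical cancer cells given 40 pM IL-6 alongside compound; SIE-controlled beta-lactamase reporter measured as 460/530 nm FRET emission ratio; % is scaled to controls: 0 for no effect and ±100 for the full control effect.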 The method, boiled down: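 FRET read-out (405 nm excitation, 460/530 nm emission) of a beta-lactamase reporter under a STAT-inducible element in ME-180 cervical carcinoma cells. Cells with compound receive 40 pM IL-6 for 5 h. Values are normalised to AC90 stimulation and AC90 JAK-inhibitor controls.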
The target in experiment [5] is Glucocorticoid receptor (Homo sapiens) (UniProt P04150). Briefly: GR-GFP Redistribution (AID 450;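 active = compounds whose dose series gives a full or clear partial fitted curve of increased nuclear translocation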; also: potency is read from the fitted curve at half-maximal effect). As to conditions: U2OS GR-GFP nuclear translocation, laser cytometry, 2 h.
Experiment [6] has the same target. Briefly: GR-EFC Redistribution (AID 451; calls by dose curve; also: potency is read from the fitted curve at half-maximal effect). As to conditions: CHO-K1 GR-EFC translocation, beta-gal luminescence, 2 h. Summed up: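 CHO-K1 cells expressing nuclear EA and GR-ED fragments of b-gal; compounds titrated up to 46 uM final, 2 h at 37 C. GR nuclear translocation read as complemented b-gal luminescence after 1 h RT detection.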
Experiment [7] addresses Mitogen-activated protein kinase 10 (Mus musculus) (UniProt Q61831). The experiment in a line: JNK3 AlphaScreen Assay (AID 530).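 Also: kinase came from lysate of stimulated human HepG2 cells; signal reports phosphorylation of biotinylated GST-cJun 1-79 at Ser73 with 10 µM ATP; % is scaled to controls: 0 for no effect and ±100 for the full control effect.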 The method, boiled down: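 HepG2 lysate (IL-1b/TNFa pre-activated) + biotin-GST-cJun 1-79 + anti-pSer73 cJun; cpd titration, 15 min RT; ATP 10 uM start; Tris pH 7.6, MgCl2, DTT, vanadate; beads in EDTA buffer; AlphaScreen.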
Experiment [8] deals with 3',5'-cyclic-AMP phosphodiesterase 4B (Homo sapiens) (UniProt Q07343). The experiment in a line: qHTS Assay for Inhibitors of PDE-IV (AID 607; active = well fitted activation curve with a large enough effect in the main read-out, with a control signal flat, not every such curve was filed as active; also: % of control where 0% means no effect). Summed up:
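Cell-based read-out of cAMP via a modified cyclic nucleotide-gated channel and membrane potential dye (535/590 nm) in HEK293 cells expressing PDE4 endogenously. Compounds tested up to 22.9 uM final; 100 uM RO 20-1724 reference.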
In general terms: In qHTS, concentration-response curves come from the screen itself.

Experiment [9] addresses Cytochrome P450 3A4 (Homo sapiens) (UniProt P08684). The experiment in a line: qHTS Assay for Activators of Cytochrome P450 3A4 (AID 885; active = well fitted curve in the direction sought with a large enough effect; an effect the other way counts as inactive or inconclusive; also: nearly all actives have a fitted effect of over 65% in size). The method, boiled down: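 Luminescent readout of luciferin formed from 25 uM Luciferin-PPXE (KM level) by 20 nM CYP3A4 in 200 mM KPO4, with 60 min NADPH-driven reaction at room temperature after 10 min compound exposure. Ketoconazole (57 uM) defined 100% inhibition.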

Experiment [10] is described as follows: qHTS Assay for Lipid Storage Modulators (AID 1519; calls by dose curve). As to conditions: Drosophila S3 cells, BODIPY lipid droplet/cell ratio, laser cytometry, cells loaded with oleic acid. Summed up:
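Cells seeded at 5,000 per well were treated with compounds over a concentration series and loaded with oleic acid (400 uM, as added). Lipid droplet fluorescence (488 nm excitation, 500-530 nm channel) was read by laser-scanning cytometry and normalized to 20 uM Triacsin C.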

Experiment [11] deals with Ubiquitin carboxyl-terminal hydrolase 1 (Homo sapiens) (UniProt O94782). Briefly: Inhibitors of USP1/UAF1: Pilot qHTS (AID 504865; active = well fitted curve in the direction sought with a large enough effect; an effect the other way counts as inactive or inconclusive;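 also: rhodamine fluorescence freed from ubiquitin-rhodamine substrate followed over time; top concentration of the series differs between compounds; % is scaled to controls: 0 for no effect and ±100 for the full control effect; nearly all actives have a fitted effect of over 35% in size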). Summed up: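 In 50mM HEPES pH 7.8 containing 0.5mM EDTA, 1mM TCEP, 0.1 mg/ml BSA and 0.01% Tween-20, 1nM USP1/UAF1 is exposed to compound for 15 min, then Ub-Rho (150nM final) is added and fluorescence is read over time.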
[12] abbreviates: measured here: cell count channel max response.
[13] abbreviates: measured here: lipid channel max response.

Inconclusive results are not listed. The source made the active and inactive calls. Unless noted, calls follow the shape of the dose curve; as a rule, active = well fitted curve in either direction with a large enough effect (not every such curve was filed as active); inconclusive = small, poorly fitted or top-dose-only effect, or another doubt; inactive = flat fitted curve, though single readings scatter. Some results are limits rather than exact numbers.

Sequence of Cytochrome P450 1A2 (Homo sapiens) (P05177 whole entry, looked up): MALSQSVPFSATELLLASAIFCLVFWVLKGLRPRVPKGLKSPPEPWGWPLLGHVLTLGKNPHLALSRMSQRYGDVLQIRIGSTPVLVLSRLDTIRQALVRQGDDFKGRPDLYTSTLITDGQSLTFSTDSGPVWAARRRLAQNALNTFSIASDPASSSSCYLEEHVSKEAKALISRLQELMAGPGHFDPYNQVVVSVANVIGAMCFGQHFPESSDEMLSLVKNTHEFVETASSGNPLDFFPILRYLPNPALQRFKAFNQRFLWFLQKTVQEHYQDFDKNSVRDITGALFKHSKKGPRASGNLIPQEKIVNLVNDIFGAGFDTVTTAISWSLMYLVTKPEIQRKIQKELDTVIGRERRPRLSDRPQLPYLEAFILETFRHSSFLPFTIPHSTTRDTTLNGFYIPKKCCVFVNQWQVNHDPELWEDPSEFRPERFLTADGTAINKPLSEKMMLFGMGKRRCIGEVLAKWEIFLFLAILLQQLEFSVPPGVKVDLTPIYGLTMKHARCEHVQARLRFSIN
Sequence of Glucocorticoid receptor (Homo sapiens) (P04150 whole entry, looked up, the tested form may be a part): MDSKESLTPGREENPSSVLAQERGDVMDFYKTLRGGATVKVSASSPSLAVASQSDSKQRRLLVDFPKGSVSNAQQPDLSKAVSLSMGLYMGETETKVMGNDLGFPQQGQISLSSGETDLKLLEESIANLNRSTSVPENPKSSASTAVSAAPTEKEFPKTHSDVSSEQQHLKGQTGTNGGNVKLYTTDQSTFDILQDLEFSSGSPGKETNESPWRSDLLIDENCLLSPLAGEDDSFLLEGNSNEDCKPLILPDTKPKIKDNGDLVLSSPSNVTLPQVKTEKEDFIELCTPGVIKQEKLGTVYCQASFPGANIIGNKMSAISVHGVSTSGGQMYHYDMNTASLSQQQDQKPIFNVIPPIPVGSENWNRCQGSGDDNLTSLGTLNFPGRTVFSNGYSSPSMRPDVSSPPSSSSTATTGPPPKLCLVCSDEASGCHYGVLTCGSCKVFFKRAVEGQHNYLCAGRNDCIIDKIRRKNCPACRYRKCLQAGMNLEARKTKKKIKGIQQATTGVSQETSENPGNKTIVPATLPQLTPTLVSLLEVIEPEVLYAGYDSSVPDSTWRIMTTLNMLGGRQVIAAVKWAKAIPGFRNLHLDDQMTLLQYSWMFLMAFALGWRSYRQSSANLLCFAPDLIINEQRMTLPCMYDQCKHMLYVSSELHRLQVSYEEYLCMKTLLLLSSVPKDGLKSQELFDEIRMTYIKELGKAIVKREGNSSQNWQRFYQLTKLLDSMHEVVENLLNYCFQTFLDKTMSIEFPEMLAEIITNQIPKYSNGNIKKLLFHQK
Sequence of 3',5'-cyclic-AMP phosphodiesterase 4B (Homo sapiens) (Q07343 whole entry, looked up): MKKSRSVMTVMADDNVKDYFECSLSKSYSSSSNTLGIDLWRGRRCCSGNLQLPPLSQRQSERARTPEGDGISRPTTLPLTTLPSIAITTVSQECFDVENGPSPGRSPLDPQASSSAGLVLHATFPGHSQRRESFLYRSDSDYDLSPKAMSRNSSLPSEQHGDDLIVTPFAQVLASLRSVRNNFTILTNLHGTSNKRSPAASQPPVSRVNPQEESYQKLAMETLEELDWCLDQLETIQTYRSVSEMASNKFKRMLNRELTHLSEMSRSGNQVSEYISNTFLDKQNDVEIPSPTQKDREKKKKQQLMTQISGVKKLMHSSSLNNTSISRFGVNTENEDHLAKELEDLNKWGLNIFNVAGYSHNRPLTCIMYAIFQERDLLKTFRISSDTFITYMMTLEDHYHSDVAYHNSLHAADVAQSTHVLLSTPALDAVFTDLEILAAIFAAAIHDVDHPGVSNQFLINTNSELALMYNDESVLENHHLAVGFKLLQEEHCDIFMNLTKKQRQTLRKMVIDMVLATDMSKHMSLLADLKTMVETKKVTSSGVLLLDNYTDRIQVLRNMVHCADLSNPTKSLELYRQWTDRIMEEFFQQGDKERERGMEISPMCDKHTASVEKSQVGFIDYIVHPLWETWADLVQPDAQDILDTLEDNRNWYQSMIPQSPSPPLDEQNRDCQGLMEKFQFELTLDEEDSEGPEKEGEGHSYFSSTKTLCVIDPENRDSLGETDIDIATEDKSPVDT
Sequence of Ubiquitin carboxyl-terminal hydrolase 1 (Homo sapiens) (O94782 whole entry, looked up): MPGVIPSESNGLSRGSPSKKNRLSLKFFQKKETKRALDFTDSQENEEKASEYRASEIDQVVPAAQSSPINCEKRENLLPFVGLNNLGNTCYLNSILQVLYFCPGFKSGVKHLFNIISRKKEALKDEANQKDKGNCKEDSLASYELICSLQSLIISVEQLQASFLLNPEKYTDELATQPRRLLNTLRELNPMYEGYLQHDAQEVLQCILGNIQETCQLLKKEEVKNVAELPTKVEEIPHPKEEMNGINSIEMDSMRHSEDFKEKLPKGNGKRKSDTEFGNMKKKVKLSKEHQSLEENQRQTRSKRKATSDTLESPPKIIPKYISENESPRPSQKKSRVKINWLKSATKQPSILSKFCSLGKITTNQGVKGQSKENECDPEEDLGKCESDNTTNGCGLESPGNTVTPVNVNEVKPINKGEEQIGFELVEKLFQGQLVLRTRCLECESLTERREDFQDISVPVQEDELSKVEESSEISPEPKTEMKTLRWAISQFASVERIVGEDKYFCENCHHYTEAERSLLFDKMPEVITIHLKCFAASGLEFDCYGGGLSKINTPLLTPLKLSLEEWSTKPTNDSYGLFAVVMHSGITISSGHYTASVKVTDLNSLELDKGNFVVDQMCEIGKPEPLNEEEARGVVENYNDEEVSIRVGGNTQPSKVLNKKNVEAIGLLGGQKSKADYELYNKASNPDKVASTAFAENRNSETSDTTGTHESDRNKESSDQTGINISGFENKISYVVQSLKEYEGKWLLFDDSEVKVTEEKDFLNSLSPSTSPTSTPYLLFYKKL
Sequence of Cytochrome P450 3A4 (Homo sapiens) (P08684 whole entry, looked up): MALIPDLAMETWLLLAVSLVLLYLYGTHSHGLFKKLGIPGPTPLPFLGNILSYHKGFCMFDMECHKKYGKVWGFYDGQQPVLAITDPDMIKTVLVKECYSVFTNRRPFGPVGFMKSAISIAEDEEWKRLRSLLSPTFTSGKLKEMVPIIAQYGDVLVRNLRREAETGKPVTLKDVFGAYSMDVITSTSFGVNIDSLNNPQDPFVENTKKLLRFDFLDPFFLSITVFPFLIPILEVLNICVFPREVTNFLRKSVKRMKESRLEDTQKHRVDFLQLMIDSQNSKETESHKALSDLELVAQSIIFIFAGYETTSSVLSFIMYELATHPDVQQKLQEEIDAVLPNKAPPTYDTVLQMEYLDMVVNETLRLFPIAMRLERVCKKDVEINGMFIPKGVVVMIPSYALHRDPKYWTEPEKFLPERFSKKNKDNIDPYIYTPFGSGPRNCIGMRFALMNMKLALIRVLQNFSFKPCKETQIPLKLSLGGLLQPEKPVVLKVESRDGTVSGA

Turning to `COc1cc2c(c(OC)c1OC)-c1ccc(O)c(=O)cc1[C@H](N)CC2`, the result in experiment [1], in [4] and in experiment [7] was inactive. For the same molecule, the Potency entry in [2], in experiment [8] and in [9] was “inactive” each time. Further, the values for the activity change, negative = inhibition in experiment [3] and in [10] (at 25.7 µM (top of the series)) were 14.9% (inactive) and 1.48% (inactive), respectively. The Potency in [5] and in experiment [6] was > 20.6 µM (inactive) in each case. In addition, the max response is -6.02% in experiment [10] (setting [12]) and -4.27% in [10] (setting [13]).

On to `CCN1C[C@@]2(COC)[C@H]3[C@@H](OC)[C@H]4C1[C@@]3([C@H](OC)C[C@@H]2O)[C@H]1C[C@@]2(O)[C@@H](OC(=O)c3ccccc3)[C@@H]1[C@@]4(OC(C)=O)[C@H](O)[C@@H]2OC`, for which the result in experiment [1], in [4] and in [7] was inactive. In addition, the Potency result in experiment [2], in experiment [8] and in experiment [11] was “inactive” each time. For the same molecule, the activity change, negative = inhibition is -22.7% (inactive) in [3] and -1.64% (inactive) in experiment [10] (at 25.7 µM (top of the series)). In addition, the max response is -0.297% in experiment [10] (setting [12]) and -0.649% in experiment [10] (setting [13]).

Turning to `CC(C)[C@@]1(NC(=O)[C@@H]2C[C@H]3c4cccc5[nH]cc(c45)C[C@@H]3N(C)C2)O[C@]2(O)[C@H]3CCCN3C(=O)CN2C1=O`, the call in [1], in experiment [4] and in experiment [7] was inactive. The Potency result in experiment [2] and in experiment [11] was “inactive” each time. In addition, the values for the activity change, negative = inhibition in experiment [3] and in [10] (at 25.7 µM (top of the series)) were -1.94% (inactive) and 1.9% (inactive), respectively. Further, the Potency in experiment [5] and in experiment [6] was > 20.6 µM (inactive) in each case. In addition, the max response in experiment [10] (setting [12]) was determined as 8.08%; in experiment [10] (setting [13]), 10.3%.

Turning to `CN1[C@@H](C[C@@H](O)c2ccccc2)CCC[C@@H]1C[C@H](O)c1ccccc1`, the outcome in [1], in experiment [4] and in [7] was inactive. The Potency in experiment [5] and in experiment [6] was > 20.6 µM (inactive) throughout. Besides, the Potency entry in experiment [8] and in experiment [11] was “inactive” in each case. In addition, the activity change, negative = inhibition in experiment [10] (at 25.7 µM (top of the series)) was -1.73% (inactive). Also, the max response in [10] (setting [12]) turned out to be 3.31%; in experiment [10] (setting [13]) it was 0.966%.

For `CC(=O)[C@@H]1CC[C@H]2[C@H]3CC[C@H]4C[C@@H](O)CC[C@]4(C)[C@@H]3C(=O)C[C@@]12C`, the molecule was called inactive in experiment [1], in [4] and in [7]. The activity change, negative = inhibition in experiment [3] is -7.61% (inactive); in experiment [10] (at 25.7 µM (top of the series)), -4.19% (inactive). Moreover, the figures for the max response in experiment [10] (setting [12]) and in [10] (setting [13]) were -12.1% and -15.2%, respectively. Besides, in experiment [11], the Potency entry was “inactive”.

For `CC(C)CN1CC2(CCN(C(=O)c3ccncc3)CC2)C1`, the call in experiment [1], in experiment [4] and in experiment [7] was inactive. The Potency result in experiment [2] and in experiment [8] was “inactive” in each case. For the same molecule, in [6], the Potency is > 46 µM (inactive). For the same molecule, the activity change, negative = inhibition in experiment [10] (at 57.5 µM (top of the series)) was -1.63% (inactive). Besides, the values for the max response in experiment [10] (setting [12]) and in experiment [10] (setting [13]) were 11.7% and 11.8%, respectively.
